Data from PubChem BioAssay (NCI).
The panel holds about 83,000 compounds, 20% with a hit somewhere; the sample as a whole holds those more often.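 Growth was measured after 48 h exposure to one concentration of compound in 96-well plates. Values under 10 count as active.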 A number with no mark means an inactive call. The source made the active and inactive calls.

Tests used:
Experiment in all cases: NCI-60 one-dose screen, 48 h (100 = growth as untreated, 0 = no growth, -100 = all killed)
Conditions in all cases: 10 µM unless noted
[1] = test system: HCT-15 colon
[2] = test system: SNB-75 CNS
[3] = test system: SNB-19 CNS
[4] = test system: U251 CNS
[5] = test system: PC-3 prostate
[6] = test system: SK-MEL-5 melanoma
[7] = test system: UACC-62 melanoma
[8] = test system: LOX IMVI melanoma
[9] = test system: SK-MEL-28 melanoma

Row | Structure (SMILES) | growth [1] | growth [2] | growth [3] | growth [4] | growth [5] | growth [6] | growth [7] | growth [8] | growth [9]
1 | O=[N+]([O-])c1cc(Br)cc2c1[nH]c1ccc(Br)cc12 | 81.8% | 19.9% | 81.1% | 58.4% | 60% | 88.1% | 67.7% | 38% | 89.8%
2 | CC1(O)CCC2CC3OC3(C)CCC3OC3(C)C(O)CC1C2(C)C (centres undefined) | 102% | 95.3% | 99.3% | 98.3% | 87.4% | 112% | 98.3% | 93.7% | 112%
3 | O=C1NC(=O)/C(=C/c2ccc3nccc(-c4ccncc4)c3c2)S1 | -19.5% (active) | -45.9% (active) | -26.6% (active) | -74.6% (active) | -24.5% (active) | -94.7% (active) | -74.2% (active) | -40.8% (active) | -32.6% (active)
4 | CO[C@@H](C)Cn1c(=O)n(C)c2cnc3ccc(-c4cncc(C(C)(C)O)c4)cc3c21 | 7.42% (active) | -41.8% (active) | 8.17% (active) | 2.44% (active) | 7.66% (active) | -96.5% (active) | -37.6% (active) | – | -8.17% (active)
5 | N#Cc1ccc(-n2nnc3ccccc32)cc1C#N | 99.8% | 121% | 112% | 91.3% | 101% | 97.6% | 94.5% | 99.4% | 104%
